Source: PubChem (National Center for Advancing Translational Sciences (NCATS))
Hits are enriched below; roughly 7.9% of the tested compounds scored in any of these assays.
MCF10A rerep = inducers of DNA re-replication in MCF 10A breast cells | AID 624296 | hit rate 2.9% among 350,000 | MCF 10A DNA re-replication, Hoechst nuclear intensity, 48 h | Potency, µM (top dose mostly 46.1 µM), without a hit: top-dose activity, positive = re-replication, most hits filed as activators; note: % of control where 0% means no effect; nearly all actives have a fitted effect of over 50% in size
KB-V1 cytotox = KB-V1 MDR subline cytotoxicity; KB-V1 MDR cells viability, CellTiter-Glo, 72 h; hit rate 3.4% among 400,000; Potency, µM (top dose mostly 46.1 µM), hits mostly cytotoxic; note: % is set by controls: 0 for no effect and ±100 for the full control effect; nearly all actives have a fitted effect of over 60% in size
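Following 72 h at 37 degrees C with compound, KB-V1 cell viability was read by CellTiter-Glo luminescence, medium being phenol-red-free DMEM plus 10% FBS; concentration-response parameters came from normalized, curve-fitted qHTS data.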
HT1080 IDH1KD tx = kills HT-1080 cells with IDH1 knockdown. HT-1080 IDH1 knockdown viability, ATP luminescence, 48 h. Potency, µM (top dose mostly 46.1 µM), inactives show top-dose activity, negative = toxicity, hits mostly cytotoxic. hit rate 2% among 360,000. AID 686971;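 note: 0% = DMSO wells and -100% = cell-free medium wells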
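Viability of IDH1-knockdown HT-1080 fibrosarcoma cells was assessed by CellTiter-Glo after 48 h at 37 °C with titrated compound; concentration-effect curves were classified by fit quality and response size.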
HT1080-NT tox = kills 2HG-producing HT-1080-NT fibrosarcoma cells; HT-1080-NT fibrosarcoma viability, CellTiter-Glo ATP luminescence, 48 h; Potency, µM (highest dose often 46.1 µM), inactives show top-dose activity, negative = less viability, actives largely listed as cytotoxic; hit rate 1.6% among 360,000;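 note: NT is the 2HG producing partner of a matched IDH1 knockdown line; 0% = DMSO-treated cells and -100% = media-only wells without cells; nearly all actives have a fitted effect of over 55% in size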
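Viability by CellTiter-Glo luminescence after 48 h compound exposure at 37C of HT-1080-NT cells (750/well, RPMI, 5% FBS). % activity scaled between DMSO wells and medium-only wells, then curve-fitted and categorized by curve class.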
SW480 rereplic = induces DNA re-replication in SW480 colon adenocarcinoma cells; hit rate 1.8% among 340,000; AID 624297; Potency, µM (series often up to 46.1 µM), without a hit: at the top dose re-replication activation, most hits filed as activators; SW480 DNA re-replication, Hoechst DNA content imaging, 48 h; note: % of control where 0% means no effect; nearly all actives have a fitted effect of over 55% in size
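SW480 cells exposed to compounds for 48 hr at 37 C, 5% CO2, then Hoechst-stained 40 min. Nuclear DNA content imaged by fluorescence scanning (405 nm excitation, 500-530 nm emission); re-replication scored as increased high-intensity nuclei.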
KB-3-1 tox = kills parental KB-3-1 adenocarcinoma cells; KB-3-1 viability, CellTiter-Glo ATP luminescence, 72 h; Potency, µM (top dose mostly 46.1 µM), actives largely listed as cytotoxic; hit rate 1.4% among 400,000; AID 1347075; note: % is set by controls: 0 for no effect and ±100 for the full control effect; nearly all actives have a fitted effect of over 60% in size
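KB-3-1 parental drug-naive adenocarcinoma cells in DMEM/10% FBS, incubated 72 h at 37 C with pin-transferred compounds across a concentration series. Viability by CellTiter-Glo luminescence; concentration-response curves fitted after normalization.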
* marks the source's active call; other numbers are inactive results; i = inactive; ? = inconclusive; nt = not tested or not shown; [ ] = another dose, or the depositor's remark. Calls come from the whole dose curve; as a rule, active = well fitted curve in the direction sought with a large enough effect; inconclusive = small, poorly fitted or top-dose-only effect, or another doubt; inactive = no such curve, though single readings can be large; an effect the other way counts as inactive or inconclusive. Potency is the fitted concentration of half-maximal effect.

SMILES	MCF10A rerep	KB-V1 cytotox	HT1080 IDH1KD tx	HT1080-NT tox	SW480 rereplic	KB-3-1 tox
CC(=O)NC(c1ccc(C)cc1)c1cc(Cl)c2cccnc2c1O (stereo not given)	?	?	?	-27.0%	2.91µM*	5.8µM*
CCCCn1c2c(c(=N)c3c1CCC3)CCC2	2.4%	i	-18.3%	-17.4%	-2.7%[9.22 µM]	4.11µM*
O=C(O)c1ccc(S(=O)(=O)N2CCSCC2)cc1	-6.8%	i	-0.9%	8.2%	-4.1%	i
O=C(NNC(=O)c1cccc2ccccc12)c1ccccc1O	-41.1%	i	?	-11.0%	7.31µM*	?
CN1CCN(c2ccc(CNC(=O)C3Cc4c(-c5ccccc5Oc5ccccc5)ccnc4O3)cc2)CC1 (stereo not given)	nt	i	20.6µM*	?	nt	i
Cc1ccc2[nH]c(=O)c(CN(CCO)Cc3nnnn3Cc3ccccc3)cc2c1	nt	i	nt	nt	nt	?
Cc1ccccc1-c1cccc([C@@H]2C[C@H]3[C@H](CON3C)CN2Cc2cc(Cl)cc(Cl)c2)c1	0.5%	i	4.1%	4.2%	-20.2%[9.22 µM]	?
O=C(CNC(=O)c1ccc2c(c1)OCO2)N/N=C/c1cc(Br)ccc1O	7.0%	i	11.6µM*	?	4.11µM*	?
FC(F)(F)c1cc(Cl)c2nc(-c3ccco3)c(Cc3ccccc3C(F)(F)F)n2c1	nt	i	?	-8.5%	nt	i
O=S1(=O)CC(N2CCN(Cc3ccccc3F)CC2)CN1Cc1cn(Cc2cccc(Cl)c2)nn1 (stereo not given)	nt	i	-9.3%	-3.0%	nt	?
Cc1ccc(NC(=O)c2c3c(nc4ccccc24)CCC3)cc1S(=O)(=O)N(C)C	11.4%	i	-10.8%	-11.4%	-2.4%	i
Cc1ccc(COc2cccc3c2CCN(Cc2ccc(F)cc2)C3=O)cc1	22.8%	5.8µM*	-15.4%	-14.9%	16.1%	?
CCCCCCCn1c2c(c(=N)c3c1CCC3)CCCC2	?	?	7.31µM*	9.2µM*	-0.1%	0.581µM*
CSc1nsc(/C=C/Nc2ccc(F)cc2F)c1C#N	?	i	-2.9%	-3.7%	?	i
O=C(Cc1ccc(Cl)cc1)Nc1cccc(S(=O)(=O)N2CCCCC2)c1	?	i	-10.1%	-0.2%	-6.9%	?
Cc1cccnc1C(NC(=O)C1CCN(Cc2ccc(Oc3ccccc3)cc2)CC1)c1ccccc1 (stereo not given)	nt	?	18.4µM*	23.1µM*	nt	i
Cc1ccc(Nc2ncnc3sc(C)c(C)c23)cc1	-2.7%	?	-22.9%	?	-1.4%	i
Cc1ccc(Nc2c(-c3ccc(C)cc3)nc3ccc(C)cn23)cc1	nt	i	nt	nt	nt	i
O=C(Cc1ccc(Cl)cc1)NCCS(=O)(=O)N1CCN(c2ccccc2F)CC1	18.4µM*	7.31µM*	?	?	?	13µM*
Cc1cc(Oc2nc3ccccn3c(=O)c2/C=C(\C#N)C(=O)NC2CCS(=O)(=O)C2)ccc1Cl (stereo not given)	-23.0%	i	?	?	?	i
c1ccc(COc2ncnc3c2ncn3CCCNC2CCN(Cc3ccccc3)CC2)cc1	nt	i	18.4µM*	23.1µM*	nt	?
CCN(CC(=O)NCc1ccc(F)cc1)Cc1cc(=O)n2ccsc2n1	?	i	1.6%	0.1%	-5.9%[1.84 µM]	i
COc1ccc(OC(C)C(=O)Nc2cccc([N+](=O)[O-])c2)cc1 (stereo not given)	-42.6%	16.4µM*	-1.8%	-8.0%	-149.3%	i
COCCn1c(C(C)C)nc2sc3ccccc3c(=O)c2c1=O	?	16.4µM*	-0.3%	8.8%	-14.6%	i
Cc1ccccc1C(C)NS(=O)(=O)c1ccc2c(c1)OCCO2 (stereo not given)	9.5%	i	0.4%	-2.1%	-8.6%	i
SMILES	MCF10A rerep	KB-V1 cytotox	HT1080 IDH1KD tx	HT1080-NT tox	SW480 rereplic	KB-3-1 tox
O=C(N/N=C/c1ccccc1F)c1ccc(COc2ccccc2Cl)o1	?	18.4µM*	-1.0%	-3.0%	-1.9%	i
Cc1nc(C)c(C(=O)N2CCCC(C(=O)c3ccc(Cl)cc3C)C2)s1 (stereo not given)	5.2%	i	-1.6%	-2.1%	23.8%	i
C/C(=N\Nc1nc(C)cc(-c2ccccc2)n1)c1cccc(N)c1	5.7%	?	-1.5%	-8.5%	0.8%	?
Cc1cccc(-n2c(SCC(=O)N(C)C3CCS(=O)(=O)C3)nc3ccccc3c2=O)c1C (stereo not given)	8.2%	i	8.3%	7.0%	?	i
O=C(COC(=O)c1c(F)cccc1F)c1ccc[nH]1	-4.1%	i	7.4%	17.1%	-2.5%	i
Brc1ccc(C[n+]2ccccc2)cc1	-1.3%	?	2.7%	0.0%	-9.5%	?
COc1cc(/C=N/NC(=O)c2ccc(COc3ccccc3Cl)o2)cc(Br)c1O	7.5%	i	4.6%	7.8%	-11.7%	i
Cc1ccc2nc(-c3ccco3)c(Nc3ccccc3)n2c1	11.4%	10.3µM*	-7.5%	-8.9%	?	i
CC(=O)c1sc(N/N=C\c2ccccc2O)nc1C	16.4µM*	i	?	?	?	?
CC(C)CC(c1nnnn1Cc1ccco1)N1CCN(c2cccc(Cl)c2)CC1 (stereo not given)	?	?	-22.4%	-19.8%	?	10.3µM*
O=C(NCc1ccc2c(c1)OCO2)C1CC(c2ccccc2O)=NO1 (stereo not given)	?	i	0.0%	-4.8%	-2.5%	i
OC(Cc1cccnc1)(c1ccccc1)c1ccccc1	-0.5%	18.4µM*	7.4%	6.9%	1.1%	?
CC(C)c1nc2n(n1)C1(CCCCC1)[C@@H]1CCCC[C@@H]1N2	nt	i	nt	nt	nt	i
O=C(CCl)Nc1cccc(S(=O)(=O)N2CCCCCC2)c1	?	23.1µM*	18.4µM*	?	13µM*	16.4µM*
COc1ccc(NC(=O)c2oc3ccccc3c2NC(=O)COc2ccccc2OC)c(OC)c1	-4.6%	i	-0.2%	18.0%	1.5%	i
